The source made the active and inactive calls. Rule for the calls: active = hit-call score of the fitted dose curve at least 0.9, where 1 is the maximum; inactive = score below 0.9.
Columns and labels:
Details in all cases: mRNA level, 48 h; actives raise or lower the signal
[1] = read-out: Potassium channel subfamily K member 1 (KCNK1), KCNK1 (gene 3775); test: LTEA_HepaRG_KCNK1: Life Technologies and Expression Analysis (LTEA) Assay for Potassium channel subfamily K member 1 (KCNK1) using HepaRG (AID 2283511)
Method in brief: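 Human HepaRG cultures receive test chemicals for 48 h in 0.5% DMSO, top concentration 100 uM with half-log dilutions. Induction or suppression of KCNK1 mRNA relative to DMSO is derived by bidirectional fitting of qRT-PCR data.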

[2] = read-out: Keratin 19 (KRT19), KRT19 (gene 3880); test: LTEA_HepaRG_KRT19: Life Technologies and Expression Analysis (LTEA) Assay for Keratin 19 (KRT19) using HepaRG (AID 2283512)
Method in brief: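 Differentiated HepaRG cells in serum-free induction medium, exposed 48 h in duplicate to 8 half-log concentrations up to 100 uM in 0.5% DMSO. KRT19 mRNA by qRT-PCR, normalized to ACTB, GAPDH, POLR2A; bidirectional fit vs DMSO.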

[3] = read-out: JUN Transcription Factor, JUN (gene 3725); test: LTEA_HepaRG_JUN: Life Technologies and Expression Analysis (LTEA) Assay for JUN Transcription Factor using HepaRG (AID 2283513)
Method in brief: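 HepaRG, 48 h exposure, 8-pt half-log series top 100 uM, 0.5% DMSO, duplicate. JUN mRNA by qRT-PCR (Fluidigm), housekeeping-normalized (ACTB/GAPDH/POLR2A); bidirectional curve fit vs DMSO baseline.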

[4] = read-out: Lipase C (LIPC), LIPC (gene 3990); test: LTEA_HepaRG_LIPC: Life Technologies and Expression Analysis (LTEA) Assay for Lipase C (LIPC) using HepaRG (AID 2283514)
Method in brief: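 In this multiplexed gene-expression screen, human HepaRG cultures received test chemicals for 48 h across eight concentrations with 100 uM highest, in duplicate. Values reflect LIPC mRNA induction or suppression versus DMSO vehicle, from normalized qRT-PCR.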

[5] = read-out: Lipoprotein lipase (LPL), LPL (gene 4023); test: LTEA_HepaRG_LPL: Life Technologies and Expression Analysis (LTEA) Assay for Lipoprotein lipase (LPL) using HepaRG (AID 2283515)
Method in brief: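 Concentration-response testing used half-log steps from 100 uM in 0.5% DMSO on human HepaRG cells, 48 h, duplicate wells. Phenobarbital 1 mM served as induction control; LPL mRNA was normalized to ACTB, GAPDH, POLR2A.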

[6] = read-out: MicroRNA 122 (MIR122), gene 406906; test: LTEA_HepaRG_MIR122: Life Technologies and Expression Analysis (LTEA) Assay for MicroRNA 122 (MIR122) using HepaRG (AID 2283516); note: the transcript read is the microRNA miR-122
Method in brief: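 qRT-PCR read-out (TaqMan, Fluidigm array), normalized to three housekeeping genes; HepaRG cells dosed 48 h at 8 concentrations up to 100 uM in 0.5% DMSO, duplicate; gain or loss fitted against DMSO baseline.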

[7] = read-out: matrix metalloproteinase-10 (MMP10), MMP10 (gene 4319); test: LTEA_HepaRG_MMP10: Life Technologies and Expression Analysis (LTEA) Assay for matrix metalloproteinase-10 (MMP10) using HepaRG (AID 2283517)
Method in brief: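 In differentiated HepaRG cultures kept in 0.5% DMSO, test chemicals act for 48 h over an eight-point range with a top dose of 100 uM. Expression is then quantified by TaqMan RT-PCR against ACTB, GAPDH and POLR2A.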

[8] = read-out: matrix metalloproteinase-3 (MMP3), MMP3 (gene 4314); test: LTEA_HepaRG_MMP3: Life Technologies and Expression Analysis (LTEA) Assay for matrix metalloproteinase-3 (MMP3) using HepaRG (AID 2283519)
Method in brief: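 Human liver HepaRG cultures received chemicals (top concentration 100 uM, 0.5% DMSO) for 48 h in duplicate. MMP3 mRNA induction or loss was then assessed via TaqMan qRT-PCR with housekeeping-gene normalisation.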

[9] = read-out: Paternally Expressed 10 (PEG10), PEG10 (gene 23089); test: LTEA_HepaRG_PEG10: Life Technologies and Expression Analysis (LTEA) Assay for Paternally Expressed 10 (PEG10) using HepaRG (AID 2283520);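 for AC50: PEG10 transcript by qRT-PCR normalised to ACTB GAPDH and POLR2A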
Method in brief: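 qRT-PCR read-out: PEG10 mRNA normalised to three housekeeping genes, fitted bidirectionally against 0.5% DMSO vehicle. HepaRG cells received test chemicals for 48 h in serum-free induction medium, 8 points, top 100 uM, half-log steps.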

[10] = read-out: MYC, MYC (gene 4609); test: LTEA_HepaRG_MYC: Life Technologies and Expression Analysis (LTEA) Assay for MYC using HepaRG (AID 2283518)
Method in brief: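 Differentiated HepaRG cells exposed 48 h in serum-free induction medium to 8 concentrations (top 100 uM, half-log steps; 0.5% DMSO), duplicate. MYC mRNA measured by Fluidigm qRT-PCR, normalized to ACTB, GAPDH, POLR2A; bidirectional fit versus DMSO.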

Measured: AC50

CN(C)C(=O)NC1(c2ccccc2)CCN(CCC[C@]2(c3ccc(Cl)c(Cl)c3)CCCN(C(=O)c3ccccc3)C2)CC1
active: [1] 16.1 µM | [2] 20.7 µM | [3] 20.2 µM | [7] 19.4 µM | [8] 18.2 µM | [9] 12.5 µM
inactive: [4] | [5] | [6]

O=C(N[C@@H](c1ccccc1)[C@@H]1CCCCN1)c1cccc(C(F)(F)F)c1Cl
inactive: [4] | [6]
active: [1] 50 µM | [2] 12.6 µM | [3] 65 µM | [5] 84.7 µM | [7] 35 µM | [10] 50 µM | [9] 50 µM

CS(=O)(=O)c1ccc([C@@H](C[C@H]2CCC(=O)C2)C(=O)Nc2cnccn2)cc1Cl
inactive: [2] | [7] | [9]
active: [1] 1.4 µM | [3] 1.43 µM | [4] 1.08 µM | [5] 0.934 µM | [6] 1.41 µM | [10] 1.14 µM

c1ccc2occc2c1
not listed: [8]
inactive: all other assays above

CCCCCCCCCC[N+](C)(C)[O-]
not listed: [8]
inactive: all other assays above

O=NO
not listed: [8]
inactive: all other assays above

Nc1nc(Cl)nc2c1ncn2[C@H]1C[C@H](O)[C@@H](CO)O1
active: [1] 1.36 µM | [4] 1.03 µM | [5] 1.03 µM | [6] 1.55 µM | [7] 1.72 µM | [8] 3.75 µM | [9] 0.636 µM
inactive: [2] | [10]

C=CCCCCCCCCCCCC
not listed: [8]
inactive: all other assays above

O=Cc1ccccc1C=O
not listed: [8]
inactive: all other assays above

CC(C)(C)c1ccccc1
not listed: [8]
inactive: all other assays above

COc1ccc(C(=O)Nc2nc3ccccc3c(NCc3ccccc3)c2C#N)cc1
active: [2] 12.9 µM | [4] 15.7 µM | [5] 4.35 µM | [6] 14.7 µM | [10] 14.6 µM | [9] 16.1 µM
inactive: [1] | [3] | [7]

CCCCCCC(CCCCCCCCCCC(=O)OCC(COC(C)=O)OC(C)=O)OC(C)=O (stereo unspecified)
not listed: [8]
inactive: all other assays above

CCCCc1nc2cccnc2n1Cc1ccc(-c2ccccc2-c2nnn[nH]2)cc1
active: [8] 50 µM | [9] 74.6 µM
not listed: [2]
inactive: all other assays above

CC(=O)CC(c1ccccc1)c1c(O)c2ccccc2oc1=O (stereo unspecified)
not listed: [8]
inactive: all other assays above

Cc1ccc(-c2cc(C(F)(F)F)nn2-c2ccc(S(N)(=O)=O)cc2)cc1
active: [3] 83.4 µM | [5] 87.4 µM | [10] 67.3 µM | [9] 64.2 µM
not listed: [8]
inactive: all other assays above

CCCCCCCCCCCCCCCCO
not listed: [8]
inactive: all other assays above

O=C1NC(=O)C(c2ccccc2)(c2ccccc2)N1
not listed: [8]
inactive: all other assays above

N[C@@H](Cc1c[nH]c2ccccc12)C(=O)O
not listed: [8]
inactive: all other assays above

CC(=O)O[C@]1(C(C)=O)CC[C@H]2[C@@H]3C=C(Cl)C4=CC(=O)[C@@H]5C[C@@H]5[C@]4(C)[C@H]3CC[C@@]21C
active: [2] 17.9 µM | [5] 13.3 µM | [10] 9.92 µM
not listed: [6]
inactive: all other assays above

CCCCC(CC)COC(=O)CCCCCCCC(=O)OCC(CC)CCCC (stereo unspecified)
not listed: [8]
inactive: all other assays above

NC(=Nc1ccccc1)Nc1ccccc1
active: [9] 19.3 µM
not listed: [8]
inactive: all other assays above

CC(=O)[C@@]1(O)CC[C@H]2[C@@H]3CCC4=CC(=O)CC[C@]4(C)[C@H]3CC[C@@]21C
active: [9] 7.76 µM
not listed: [8]
inactive: all other assays above

CC(C)OC(=O)C(C)(C)Oc1ccc(C(=O)c2ccc(Cl)cc2)cc1
not listed: [3] | [8]
inactive: all other assays above

— PubChem BioAssay (EPA / NIEHS)
